BoNT-A LC inh2: BoNT/A light chain protease inhibitors, primary screen, biochemical, flow cytometry, MLPCN library | Botulinum neurotoxin type A light chain protease (Clostridium botulinum A str. ATCC 3502) | multiplex microsphere protease substrate cleavage | inhibition, % at 10 µM | hit rate 0.17% among 360,000 | AID 588499, 2011; note: plate controls were buffer without enzyme for full effect and enzyme alone for no effect
Autofluor counter: compound fluorescence in toxin protease inhibitor counterscreen | compound autofluorescence counterscreen, microsphere flow cytometry; stronger effect = higher value | fluorescence intensity (no concentration beside the values) | hit rate 3.1% among 360,000; in the data active = fluorescence intensity above about 16000; inconclusive = no clear call, values can overlap the other calls
BoNT F protease: BoNT/F light chain protease inhibitors, primary screen, biochemical, flow cytometry, MLPCN library | Multiplex microsphere protease cleavage assay | inhibition, % at 10 µM | Botulinum neurotoxin type F light chain protease (Clostridium botulinum) | hit rate 0.22% among 360,000; in the data active = inhibition above about 35%, passing the limit was not always enough; inconclusive = no clear call, values can overlap the other calls; note: plate controls were buffer without enzyme for full effect and enzyme alone for no effect
Anthrax LF prot: Bacillus anthracis LF protease inhibitors, primary screen, biochemical, multiplex microsphere, MLPCN library; Lethal factor (Bacillus anthracis), P15917; multiplex microsphere protease cleavage assay; inhibition, % at 10 µM; hit rate 0.12% among 360,000; AID 588501, 2011; note: plate controls were buffer without enzyme for full effect and enzyme alone for no effect
* = called active by the depositor; u = inconclusive; ! = not active in a repeat. This is a sample that favours compounds with a hit; in the whole collection about 3.5% have one here. Cut-off read from the data, not from the text of the source, unless noted: active = inhibition above about 30%; inconclusive = no clear call, values can overlap the other calls; inactive = below that.

SMILES | BoNT-A LC inh2 | Autofluor counter | BoNT F protease | Anthrax LF prot
CCN(C1CCCCC1)S(=O)(=O)c1ccc(C(=O)O)cc1 | -0.3 | 23470* | -1.7 | -1.8
CN(C)C(=O)Cn1c(=O)n(C)c2ccccc21 | 1.5 | 22347* | 1.1 | -1.0
COc1ccc(S(=O)(=O)NCCC(=O)NCc2ccc(F)cc2)cc1 | 10.3 | 19366* | 11.8 | 0.5
O=C(O)CCCNS(=O)(=O)c1ccc(F)cc1 | -1.5 | 24742* | -2.6 | -1.2
c1ccc(COCCN2CCN(CCOCc3ccccc3)CC2)cc1 | -1.7 | 16853* | -0.6 | -5.0
CCOC(=O)N1CCN(C(=O)COc2ccc(S(=O)(=O)Nc3ccc(OCC)cc3)cc2)CC1 | u | 17078* | -6.3 | -8.5
CCCC(C(=O)NCc1ccccc1)N(C(=O)Cn1nnc(-c2cccs2)n1)c1ccc2c(c1)OCCO2 (centres undefined) | -1.3 | 4125 | -34.8 | -0.1
CCOC(=O)CSc1cc(C)nc(NC(C)=O)n1 | u | 19697* | 2.7 | 3.0
CCCc1nc2c(Cl)cc(C(F)(F)F)cn2c1Cc1ccc(OC)cc1C | 3.6 | 5889 | -9.0 | 0.9
O=C(CCCn1c(=O)c2sccc2n(CC(=O)NCc2ccco2)c1=O)NCc1ccco1 | u | 20462* | 2.7 | 1.6
NC(=O)CSc1nnc(-c2ccncc2)o1 | -0.2 | 2154 | 1.4 | 0.1
CC(=O)Cn1cnc2c(cnn2-c2ccc(F)cc2)c1=O | -0.4 | 4218 | -9.3 | -2.9
COc1ccc(NC(=O)c2cccc(OC(F)F)c2)cc1Cl | u | 23117* | -3.9 | -6.5
COC(=O)c1ccccc1Sc1c(/C=N/OC(=O)c2ccccc2)c(C(F)(F)F)nn1C | -0.8 | 3305 | -11.2 | -4.9
Cc1ccc(CNC(=O)c2cc(C)nn2-c2ccccc2)cc1 | 0.5 | 4071 | 1.3 | -2.0
CC(C)(C)NC(=O)NC(=O)CN1CCN(S(=O)(=O)c2ccccc2)CC1 | -12.6 | 16805* | -58.1 | -10.2
N=c1ncn(CC(O)CN2CCOCC2)c2nc(N3CCOCC3)[nH]c12 (centres undefined) | 0.5 | 22533* | 0.7 | -6.0
COc1ccc(CNC(=O)CCNS(=O)(=O)c2ccc(Cl)cc2)cc1 | 0.1 | 4631 | 0.5 | -2.7
COC(=O)c1cc(NC(=O)CN(c2ccc3c(c2)OCO3)S(C)(=O)=O)ccc1Cl | 0.5 | 3407 | -0.7 | -2.7
Cc1ccc(NC(=O)CSCC(=O)NNC(=O)c2nn(C)c(=O)c3ccccc23)cc1 | 0.4 | 7697 | -2.2 | -6.8
CCOC(=O)c1ccc(NC(=O)NC(C)C2CCCO2)cc1 (centres undefined) | 2.6 | 21999* | 3.7 | -0.8
CN(C)S(=O)(=O)c1ccc(Cl)c(NC(=O)COC(=O)CCC2CCCCC2)c1 | -0.2 | 3911 | -9.4 | -0.6
CN(CC(=O)Nc1cccc([N+](=O)[O-])c1)S(=O)(=O)c1ccccc1 | -0.7 | 4521 | -7.4 | -2.7
CCc1cc2c(=O)c(-c3nc4ccccc4n3C)c(COCC(=O)O)oc2cc1OC(=O)C(C)(C)C | -3.8 | 17668* | -5.8 | 0.0
CNC(=O)C1CC(=O)N(Cc2ccc(OC)c(OC)c2)C(=Nc2ccc(OC)cc2)S1 (centres undefined) | 0.3 | 2904 | 1.1 | -5.9
SMILES | BoNT-A LC inh2 | Autofluor counter | BoNT F protease | Anthrax LF prot
Cc1c(NS(=O)(=O)c2cccc(C(=O)Nc3cccc(F)c3)c2)c(=O)n(-c2ccccc2)n1C | 5.5 | 4180 | 8.6 | -6.3
CCN(CC)C(=O)CSc1nnc([C@@H](NC(=O)OC(C)(C)C)C(C)C)o1 | -2.7 | 17771* | -2.8 | 0.7
Cc1ccc(C(=O)CSc2nc3ccccc3c(=O)[nH]2)cc1C | -0.5 | 4835 | 11.6 | -0.2
COc1ccc(NC(=O)CN(C)C(=O)c2ccc3c(c2)S(=O)(=O)N=C2CCCCCN23)cc1 | 2.1 | 5909 | 0.0 | -2.4
O=C(NCC1CC1)c1csc([C@@H]2O[C@H](CO)[C@H](O)[C@H](O)[C@H]2O)n1 | -0.4 | 3932 | -5.7 | -1.4
CC(NS(=O)(=O)c1ccccc1)C(c1cccs1)N1CCN(c2ccccc2)CC1 (centres undefined) | -3.6 | 17711* | -7.1 | -3.0
O=C(c1cccc(NS(=O)(=O)c2cccc(C(F)(F)F)c2)c1)N1CCOCC1 | 0.5 | 5737 | -6.0 | 0.4
C=CCn1c(SCCOc2ccc(OC)cc2)nnc1C(CO)NC(=O)c1ccc(OC)cc1 (centres undefined) | 17.3 | 16235* | 24.2 | -12.2
Cc1ccc2nc(-c3ccccc3)cc(C(=O)N3CCc4ccccc4C3)c2c1 | u | 23070* | 4.8 | 1.6
CCc1c(C)c2ccc(OCC(=O)N(C)C)c(C)c2oc1=O | 0.9 | 21643* | 3.9 | 1.3
